The source of these data is PubChem BioAssay (NCATS).

The structures appear in SMILES notation. Inconclusive results are not listed. The source made the active and inactive calls. Calls come from the whole dose curve; as a rule, active = well fitted curve in the direction sought with a large enough effect; inconclusive = small, poorly fitted or top-dose-only effect, or another doubt; inactive = no such curve, though single readings can be large; an effect the other way counts as inactive or inconclusive.

A short description of assay [1]: S16 Schwann cell viability assay (CellTiter-Glo assay) (AID 624031). Note: nearly all actives have a fitted effect of over 70% in size. The method in brief: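 Native S16 rat Schwann cells, 500-750 cells/well in DMEM with 10% FBS, dosed with compound after overnight culture and incubated 24h at 37 degree Celsius/5% CO2. Viability by CellTiter-Glo luminescence; % activity normalized to no-cell wells and DMSO-treated cells.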
In general terms: ATP-based viability assays read luminescence as a measure of living cells.

Another assay relates to 3D7. Nature of the assay: qHTS profiling for inhibitors of Plasmodium falciparum proliferation (AID 504749). Note: nearly all actives have a fitted effect of over 60% in size. Note: potency is the fitted concentration of half-maximal effect. The settings on record: P. falciparum in erythrocytes, SYBR Green DNA, 72 h; series mostly up to 28.7 µM. The method in brief: (§1)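 SYBR Green fluorescence (ex 485 nm, em 535 nm) reports parasite DNA after 72 h compound exposure of infected red cells at 0.3% parasitemia, 2.5% hematocrit; signal normalized to 0.29 uM artemisinin and vehicle wells.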
Background: Quantitative high-throughput screening tests each substance at several concentrations.

The subject of a further assay is ATS95. Described as above. The conditions noted are these: P. falciparum in erythrocytes, SYBR Green DNA, 72 h; series mostly up to 28.7 µM. The method in brief:
as §1

The next assay relates to CP191. The description is as above. The conditions noted are these: P. falciparum in erythrocytes, SYBR Green DNA, 72 h; series mostly up to 28.7 µM. In short, it runs like this:
as §1

In another assay the test system is CP215. The assay is described as above. The settings on record: P. falciparum in erythrocytes, SYBR Green DNA, 72 h; series mostly up to 28.7 µM. The method in brief: as §1
A further assay has as its system CP247. Described as above. The settings on record: P. falciparum in erythrocytes, SYBR Green DNA, 72 h; series mostly up to 28.7 µM. The method in brief:
as §1

A further assay has as its system CP260. The assay is described as above. The settings on record: P. falciparum in erythrocytes, SYBR Green DNA, 72 h; series mostly up to 28.7 µM. The method in brief:
as §1

The subject of the next assay is CP266. The assay is described as above. The conditions noted are these: P. falciparum in erythrocytes, SYBR Green DNA, 72 h; series mostly up to 28.7 µM. In short, it runs like this:
as §1

The test system of another assay is CP291. The assay is described as above. The settings on record: P. falciparum in erythrocytes, SYBR Green DNA, 72 h; series mostly up to 28.7 µM. The method in brief: as §1
The subject of another assay is CP335. The assay is described as above. The settings on record: P. falciparum in erythrocytes, SYBR Green DNA, 72 h; series mostly up to 28.7 µM. The method in brief: as §1
Another assay deals with DIV17. The assay is described as above. The conditions noted are these: P. falciparum in erythrocytes, SYBR Green DNA, 72 h; series mostly up to 28.7 µM. The method in brief: as §1
The next assay has as its system DIV30. The description is as above. The conditions noted are these: P. falciparum in erythrocytes, SYBR Green DNA, 72 h; series mostly up to 28.7 µM. The method in brief:
as §1

A further assay has as its system P93_24. The description is as above. The conditions noted are these: P. falciparum in erythrocytes, SYBR Green DNA, 72 h; series mostly up to 28.7 µM. The method in brief:
as §1

The subject of another assay is P94_40. The assay is described as above. The settings on record: P. falciparum in erythrocytes, SYBR Green DNA, 72 h; series mostly up to 28.7 µM. The method in brief: as §1
The test system of another assay is PAD. The description is as above. The settings on record: P. falciparum in erythrocytes, SYBR Green DNA, 72 h; series mostly up to 28.7 µM. In short, it runs like this:
as §1

Another assay concerns PC26. Described as above. The conditions noted are these: P. falciparum in erythrocytes, SYBR Green DNA, 72 h; series mostly up to 28.7 µM. In short, it runs like this: as §1
For the next assay, the system named is SC27B. The assay is described as above. The settings on record: P. falciparum in erythrocytes, SYBR Green DNA, 72 h; series mostly up to 28.7 µM. The method in brief: as §1
The test system of a further assay is TAB113. Described as above. The settings on record: P. falciparum in erythrocytes, SYBR Green DNA, 72 h; series mostly up to 28.7 µM. The method in brief:
as §1

For another assay, the system named is TAB165. The description is as above. The settings on record: P. falciparum in erythrocytes, SYBR Green DNA, 72 h; series mostly up to 28.7 µM. In short, it runs like this: as §1
The next assay deals with 7G8. The description is as above. The settings on record: P. falciparum in erythrocytes, SYBR Green DNA, 72 h; series mostly up to 28.7 µM. In short, it runs like this: as §1

As to `CC(=O)O[C@]1(C(C)=O)CCC2C3CCC4=CC(=O)CCC4(C)C3(F)C(O)CC21C` (some centres not stated), the Potency entry (in [1]; with 3D7; in the assay on ATS95; in the assay with CP191; with CP215; in the assay with CP247) was “inactive” in each case. In addition, the Potency result with CP260, in the assay with CP266, in the assay with CP291, in the assay with CP335, with DIV17 and in the assay on DIV30 was “inactive” each time. For the same compound, the Potency result with P93_24, in the assay on P94_40, with PAD, in the assay on PC26, in the assay on SC27B and with TAB113 was “inactive” in each case. Also, the Potency result with TAB165 was “inactive”.
In the case of `C=C1C(n2cnc3c(=O)[nH]c(N)nc32)C[C@H](O)[C@H]1CO` (some centres not stated), the Potency result (in [1]; in the assay on CP191; with CP215; in the assay on CP247; with CP266; with DIV30) was “inactive” throughout. For the same compound, the Potency entry in the assay with P94_40, in the assay on PAD, in the assay on SC27B, with TAB113 and with TAB165 was “inactive” in each case. Besides, the Potency in the assay with 7G8 was 12.6 µM (active).
Consider `Cn1cc(C(=O)[C@@H]2CCc3[nH]cnc3C2)c2ccccc21`, for which the Potency entry in the assay on 3D7, in the assay with ATS95, in the assay with CP191, in the assay with CP215, in the assay on CP247 and in the assay on CP260 was “inactive” each time. Besides, the Potency result with CP266, in the assay on CP291, with CP335, with DIV17, in the assay with DIV30 and with P93_24 was “inactive” throughout. Moreover, the Potency result in the assay on P94_40, with PAD, with PC26, in the assay with SC27B, in the assay on TAB113 and with TAB165 was “inactive” in each case.
Regarding `CC1(C)O[C@@H]2C[C@H]3[C@@H]4CCC5=CC(=O)C=C[C@]5(C)[C@H]4C(O)C[C@]3(C)[C@]2(C(=O)CO)O1` (some centres not stated), the Potency result (in assay [1]; in the assay on 3D7; with ATS95; in the assay on CP191; with CP215; in the assay with CP247) was “inactive” throughout. Besides, the Potency entry in the assay on CP291, in the assay on CP335, with DIV30, in the assay with P94_40, in the assay on PC26 and with TAB113 was “inactive” throughout.
As to `CCC1OC(=O)C[C@@H](O)[C@H](C)[C@@H](OC2OC(C)CC(N(C)C)C2O)[C@@H](CC=O)C[C@@H](C)C(=O)/C=C/[C@]2(C)OC2C1C` (some centres not stated), the Potency result in [1] is “inactive”. The Potency is 4.47 µM (active) in the assay with 7G8, 1.2 µM (active) with CP335 and 1.12 µM (active) in the assay with P93_24.
`CC[C@H]1OC(=O)[C@H](C)C(=O)[C@H](C)[C@@H](OC2O[C@H](C)C[C@H](N(C)C)[C@@H]2O)[C@@](C)(OC)C[C@@H](C)C(=O)[C@@H](C)C2N(CCCCn3cnc(-c4cccnc4)c3)C(=O)O[C@@]21C` (some centres not stated): the Potency result (in assay [1]; with CP215; in the assay on CP247; in the assay with CP266; in the assay with CP291; with PC26) was “inactive” in each case. For the same compound, the Potency with 7G8 was 7.94 µM (active); in the assay on DIV17 it was 13.5 µM (active); in the assay with PAD it was 11.2 µM (active).
In the case of `O=C(NC(CO)C(O)c1ccc([N+](=O)[O-])cc1)C(Cl)Cl` (configuration not stated), the Potency result (in assay [1]; in the assay with ATS95; with DIV17; in the assay on DIV30; in the assay on PAD; in the assay on PC26) was “inactive” in each case. Moreover, the Potency entry in the assay with SC27B is “inactive”. Besides, the results for the Potency with CP291 and in the assay on CP335 were 3.01 µM (active) and 4.78 µM (active), respectively.
As for `Oc1cc2cc(CCN3CCN(c4nsc5ccccc45)CC3)c(Cl)cc2[nH]1`, the Potency in the assay on 7G8 is 6.31 µM (active); with CP247 it was 10 µM (active). For the same compound, the Potency entry with ATS95, in the assay on CP215, in the assay on CP266, in the assay on P94_40, in the assay with SC27B and in the assay with TAB113 was “inactive” in each case.
In the case of `C=CCN1CC(C(=O)N(CCCN(C)C)C(=O)NCC)CC2c3cccc4[nH]cc(c34)CC21` (configuration not stated), the figures for the Potency with 7G8 and in the assay on DIV17 were 10 µM (active) and 13.5 µM (active), respectively. For the same compound, the Potency result in the assay on CP215, in the assay on CP266, in the assay on DIV30 and in the assay with PC26 was “inactive” each time.
On to `Cc1cc(O)c2c(c1)OC1(C)CCC3C(C)(C)CCCC34COC2C14` (configuration not stated), for which the Potency in the assay on 7G8 was 8.91 µM (active); in the assay on DIV17 it was 15.1 µM (active); in the assay on TAB113, 8.91 µM (active). Besides, the Potency entry with CP260 and in the assay on CP291 was “inactive” each time.
